Each structure is given as a SMILES string. Activity calls are given as the source filed them. The calls were made as follows: active = hit-call score of the fitted dose curve at least 0.9, where 1 is the maximum; inactive = score below 0.9.

A word on the AC50: it is the concentration at which the activity in the assay is half-maximal.

Chain of human Peripheral-type Benzodiazepine Receptor (PBR/TSPO) Antagonism, TSPO (gene 706) (P30536 whole entry, looked up): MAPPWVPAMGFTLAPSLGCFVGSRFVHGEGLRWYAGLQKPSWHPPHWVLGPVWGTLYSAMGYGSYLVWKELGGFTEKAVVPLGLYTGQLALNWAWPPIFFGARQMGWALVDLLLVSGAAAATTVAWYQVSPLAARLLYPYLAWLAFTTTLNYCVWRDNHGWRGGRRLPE

The target in this test is human Peripheral-type Benzodiazepine Receptor (PBR/TSPO) Antagonism, TSPO (gene 706) (UniProt P30536). As to the kind of experiment: ERF_FR_MP_hTSPO: Eurofins (ERF) Radioligand Binding LeadHunter Assay for human Peripheral-type Benzodiazepine Receptor (PBR/TSPO) Antagonism. Here is the method:
ERF_FR_MP_hTSPO is a biochemical, single-readout assay that uses extracted gene-proteins in a cell-free assay. Measurements were taken 0.25 hour after chemical dosing in a 96-well plate. See PBR Human Binding (Antagonist Radioligand) Assay, Cerep.ERF_FR_MP_hTSPO is an assay component calculated from the ERF_FR_MP_hTSPO assay. It is designed to measure radioligand binding using a type of binding reporter as detected by scintillation counting with radiometry technology.Data from the assay component ERF_FR_MP_hTSPO was analyzed at the assay endpoint, ERF_FR_MP_hTSPO, in the positive analysis fitting direction relative to DMSO as the negative control and baseline of activity. Using a type of binding reporter, loss-of-signal activity can be used to understand changes in binding as they relate to gene TSPO. To generalize the intended target to other relatable targets, this assay endpoint is annotated to the membrane protein intended target family, where the subfamily is mitochondrial associated translocator protein.
Human glioblastoma U118MG cells are used to prepare peripheral benzodiazepine receptor in modified Tris-HCl buffer pH 7.4. A 100 ug aliquot is incubated with 0.2 nM [3H] PK-11195 for 15 minutes at room temprature. Non-specific binding is estimated in the presence of 10 uM PK-11195. Membranes are filtered and washed, the filters are then counted to determine [3H] […]
Take `COc1cc(CCC(=O)CC(=O)CCc2ccc(O)c(OC)c2)ccc1O`: the compound was called inactive.
As for `O=C(/C=C/c1ccc(O)cc1)CC(=O)/C=C/c1ccc(O)cc1`, the AC50 is 891 nM (active).

The values are drawn from PubChem BioAssay AID2284196 (EPA ToxCast).
